Compound activity deposited in PubChem by National Center for Advancing Translational Sciences (NCATS).
NS1 function inh – qHTS Assay for Inhibitors of Influenza NS1 Protein Function | Potency, µM (top dose mostly 46.1 µM), for the others: at the highest dose activity, positive = more growth | 270,000 compounds, 0.4% hits; calls by dose curve; also: potency is read from the fitted curve at half-maximal effect; actives are rising curves; nearly all actives have a fitted effect of over 50% in size
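Compounds were scored for reversing the slow growth caused by influenza A NS1 in S. cerevisiae, measured by optical density at 600 nm. Assay medium contained 2% galactose at pH 6.0; NS1-free yeast of the same strain were the positive control.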
Shiga inhibitor – A qHTS for Small Molecule Inhibitors of Shiga Toxin; Vero cells, Shiga toxin protein synthesis inhibition reporter; inhibition, % at 38.7 µM; 290,000 compounds, 9.2% hits; AID 2315, 2010; in the data active = inhibition mostly above about 28%, no sharp cut-off; inactive = mostly below about 43%; also: 0% is about no effect
LmPK inh – qHTS Assay for Inhibitors of Leishmania Mexicana Pyruvate Kinase (LmPK) | Q27686 | AID 1721, 2009 | purified LmPK, Kinase-Glo ATP luminescence, 1 h | 290,000 compounds, 0.37% hits | Potency, µM (highest dose often 57.5 µM), for the others: at the highest dose activity change, negative = inhibition, actives largely listed as inhibitors; also: potency is read from the fitted curve at half-maximal effect; % is scaled to controls: 0 for no effect and ±100 for the full control effect
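Purified LmPK (0.1 nM) converted ADP (0.1 mM) to ATP with PEP (0.5 mM) in imidazole buffer pH 7.2 with KCl and MgCl2, 1 h at room temperature. ATP was read by Kinase-Glo luminescence; data normalized to uninhibited and no-enzyme controls.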
Cycloheximide cs – Cycloheximide Counterscreen for Small Molecule Inhibitors of Shiga Toxin | 300,000 compounds, 12% hits | max response, % | cell reporter, cycloheximide protein synthesis inhibition counterscreen; in the data active = max response mostly above about 13%, no sharp cut-off; inactive = mostly below about 14%; also: read at 38.3 µM for the half of the compounds with a filed dose; 0% is about no effect
Giardia FBPA inh – qHTS Assay for Inhibitors of Fructose-1,6-bisphosphate Aldolase from Giardia Lamblia; A8B2U2; purified Giardia FBPA; Potency, µM (highest dose often 59.6 µM), for the others: at the highest dose activity, negative = inhibition, hits mostly inhibitors; 290,000 compounds, 0.71% hits; AID 2451, 2010; also: potency is read from the fitted curve at half-maximal effect; % is scaled to controls: 0 for no effect and ±100 for the full control effect; nearly all actives have a fitted effect of over 55% in size
Target sequence (A8B2U2 whole entry, looked up): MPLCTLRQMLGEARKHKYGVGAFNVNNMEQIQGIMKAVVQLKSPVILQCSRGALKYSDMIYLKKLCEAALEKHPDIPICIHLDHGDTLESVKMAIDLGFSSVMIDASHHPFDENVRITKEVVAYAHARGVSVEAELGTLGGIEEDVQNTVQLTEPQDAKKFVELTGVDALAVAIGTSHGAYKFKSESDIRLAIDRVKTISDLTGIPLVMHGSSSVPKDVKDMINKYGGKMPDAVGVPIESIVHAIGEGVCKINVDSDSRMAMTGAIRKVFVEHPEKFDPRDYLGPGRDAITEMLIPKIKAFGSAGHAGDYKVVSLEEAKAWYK
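Giardia FBPA (40 nM reagent) was preincubated 10 min at RT with compound (up to 57.5 uM final), then substrate plus GAPDH/TPI/NAD/arsenate coupling system with diaphorase/resazurin was added; resorufin fluorescence (525/598 nm) was read after 20 min.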
* hit, by the source's call; [ ] = dose if it differs, or a comment. Only some compounds are listed: those with a hit (about 14% of all), similar ones and a draw of the others. Unless noted, calls follow the shape of the dose curve; as a rule, active = well fitted curve in the direction sought with a large enough effect; inconclusive = small, poorly fitted or top-dose-only effect, or another doubt; inactive = no such curve, though single readings can be large; an effect the other way counts as inactive or inconclusive.

Results for O=C(Nc1ccc2c(c1)OCCO2)c1cnc2n(c1=O)CCS2 ?
NS1 function inh: -30%; Shiga inhibitor: 18; LmPK inh: -26%; Cycloheximide cs: 30*; Giardia FBPA inh: -2%

How did Cn1c(N)c(C(=O)/C=C/c2ccccc2)c(=O)[nH]c1=O do in these assays?
NS1 function inh: 9%; Shiga inhibitor: 69*; LmPK inh: 5%; Cycloheximide cs: 48*; Giardia FBPA inh: -4%

How did CCOC(=O)CSc1nc(N)c(C(=O)Nc2ccc(N(C)C)cc2)s1 do in these assays?
NS1 function inh: -14%; Shiga inhibitor: -15; LmPK inh: -4%; Cycloheximide cs: -4; Giardia FBPA inh: -9%

How did CN(c1ccc(C(=O)Nc2ccc(CC#N)cc2)cc1)S(C)(=O)=O do in these assays?
Shiga inhibitor: 58*; LmPK inh: 1%[11.5 µM]; Cycloheximide cs: 19; Giardia FBPA inh: 0%

Results for CNC1C(O)C(O[C@H]2C(O)[C@@H](OC3OC(CN)=CCC3N)[C@H](N)C[C@@H]2N)OC[C@]1(C)O (stereo partly specified) ?
Giardia FBPA inh: 7%

How did COc1ccccc1/C=N/NC(=O)c1ccccc1Cl do in these assays?
Shiga inhibitor: 3; LmPK inh: 6%; Cycloheximide cs: 15; Giardia FBPA inh: 0%

What do the screens show for `CC12CN3CCN(CC(C3)/C1=N\NC(=O)Nc1cccc(Cl)c1)C2`?
Shiga inhibitor: 50; LmPK inh: -2%; Cycloheximide cs: 26*; Giardia FBPA inh: -2%

What do the screens show for `O=C(Nc1cccc(OC(=O)c2ccc(Br)o2)c1)c1ccccc1`?
NS1 function inh: -64%; Shiga inhibitor: 24; LmPK inh: -2%; Cycloheximide cs: 21

What do the screens show for `CCOC(=O)C(CCc1ccccc1)NC(C)C(=O)N1Cc2ccccc2CC1C(=O)O` (stereo unspecified)?
Giardia FBPA inh: 0%

What do the screens show for `O=[N+]([O-])c1nn(-c2ccccc2)n(O)c1=NCCc1ccccc1`?
NS1 function inh: -35%; Shiga inhibitor: 112*; LmPK inh: -5%; Cycloheximide cs: 25*; Giardia FBPA inh: 0%

How did O=C(Nc1ccc(SC(F)F)cc1)C1CC(=O)N(Cc2ccccc2)C1 (stereo unspecified) do in these assays?
NS1 function inh: 7%; Shiga inhibitor: 26*; LmPK inh: -1%; Cycloheximide cs: 15*

What do the screens show for `N#Cc1ccc(NCCc2ccccn2)c([N+](=O)[O-])c1`?
NS1 function inh: -2%; Shiga inhibitor: -1; LmPK inh: -5%; Cycloheximide cs: 8; Giardia FBPA inh: 1%

Results for c1ccc(CSc2nnc(Cc3ccccc3)o2)cc1 ?
NS1 function inh: -4%; Shiga inhibitor: 54*; LmPK inh: 6%; Cycloheximide cs: 40*; Giardia FBPA inh: -4%

How did COc1ccc(Cl)cc1NC(=O)CCNC(=O)Cn1ccc2ccccc2c1=O do in these assays?
NS1 function inh: -12%; Shiga inhibitor: 8; LmPK inh: 1%; Cycloheximide cs: -6; Giardia FBPA inh: -14%

Results for Cc1cc(NC(=O)c2ccc(NC(=O)C(C)Oc3ccccc3)cc2)no1 (stereo unspecified) ?
NS1 function inh: -2%; Shiga inhibitor: 1; LmPK inh: 6%; Cycloheximide cs: 9; Giardia FBPA inh: -6%

Results for COc1ccc(-n2c(-c3ccc(Br)cc3)c[n+]3c2CCc2ccccc2-3)cc1 ?
NS1 function inh: 11%; Shiga inhibitor: 1; LmPK inh: 3%; Cycloheximide cs: 14*; Giardia FBPA inh: 7%

Results for CC(=O)N[C@H]1CSSC[C@@H](C(=O)N2CCC[C@H]2C(=O)N2CCC[C@H]2C(=O)N[C@@H](CCCCN)C(=O)N[C@@H](CC(=O)O)C(N)=O)NC(=O)CNC(=O)[C@H](Cc2c[nH]c3ccccc23)NC(=O)[C@H](CCCNC(=N)N)NC(=O)[C@@H](Cc2ccc(Cl)c(Cl)c2)NC(=O)[C@H](Cc2cnc[nH]2)NC(=O)[C@H](CCC(=O)O)NC1=O ?
Shiga inhibitor: -9; Cycloheximide cs: -7; Giardia FBPA inh: 6%

Results for COc1ccccc1C(=O)N/C(=C\c1cn(S(=O)(=O)N(C)C)c2ccccc12)C(=O)N1CCCC1 ?
NS1 function inh: 20%; Shiga inhibitor: -4; LmPK inh: -1%; Cycloheximide cs: -8; Giardia FBPA inh: 9%

Results for Cc1csc(NC(=O)C(C)N2C(=O)c3ccccc3S2(=O)=O)n1 (stereo unspecified) ?
NS1 function inh: -2%; Shiga inhibitor: -1; LmPK inh: 0%; Cycloheximide cs: -2

How did COc1ccc(-c2cn3cc([N+](=O)[O-])ccc3n2)cc1OC do in these assays?
Shiga inhibitor: 80*; LmPK inh: 3%; Cycloheximide cs: 41*; Giardia FBPA inh: -17%

What do the screens show for `N/C(=N\OC(=O)CCC1CCCC1)c1ccc(Cl)cc1`?
NS1 function inh: -29%; Shiga inhibitor: 17; LmPK inh: -3%; Cycloheximide cs: 9

How did O=[N+]([O-])c1nn(-c2ccc3c(c2)OCCO3)n(O)c1=NC1CCN(Cc2ccccc2)CC1 do in these assays?
Shiga inhibitor: 9; LmPK inh: -2%; Cycloheximide cs: 3; Giardia FBPA inh: -10%

Results for CC(C)NC(=O)C(c1ccc(F)cc1)N(C(=O)CCC(=O)Nc1ccccn1)C1CCCCC1 (stereo unspecified) ?
NS1 function inh: -25%; Shiga inhibitor: -4; LmPK inh: 3%; Cycloheximide cs: -1; Giardia FBPA inh: 5%

What do the screens show for `COc1ccc(NC(=O)Nc2ccc3nonc3c2)cc1`?
NS1 function inh: -2%; Shiga inhibitor: 66*; LmPK inh: -3%; Cycloheximide cs: 34*; Giardia FBPA inh: -16%

What do the screens show for `CCOc1ccc(NC(=S)/C(=C(\[O-])c2ccc(C)c([N+](=O)[O-])c2)[n+]2ccccc2)cc1`?
NS1 function inh: 2%; Shiga inhibitor: 41*; LmPK inh: 1%; Cycloheximide cs: 33*; Giardia FBPA inh: -5%

Results for CN1CCCC(C#CC(O)(c2ccccc2)c2ccccc2)C1 (stereo unspecified) ?
NS1 function inh: -5%; Shiga inhibitor: 3; LmPK inh: 2%; Cycloheximide cs: -1; Giardia FBPA inh: 0%

What do the screens show for `CCCCOC(=O)c1ccc(N)cc1`?
NS1 function inh: -10%; Shiga inhibitor: 63*; LmPK inh: 4%; Cycloheximide cs: 15*; Giardia FBPA inh: 0%

What do the screens show for `COc1ccc2nc(NC(=O)c3ccccc3O)sc2c1`?
NS1 function inh: -38%; Shiga inhibitor: 63*; LmPK inh: -7%; Cycloheximide cs: 58*; Giardia FBPA inh: -7%

How did N/C(=N\OC(=O)COc1ccc2ccccc2c1)c1ccccn1 do in these assays?
NS1 function inh: -68%; Shiga inhibitor: 128*; LmPK inh: 0%; Cycloheximide cs: 67*; Giardia FBPA inh: -23%

How did O=C1c2ccccc2-c2onc3c(N4CCN(CCO)CC4)cc(N4CCN(C(=O)c5ccco5)CC4)c1c23 do in these assays?
NS1 function inh: 4%; Shiga inhibitor: -13; LmPK inh: -12%; Cycloheximide cs: -5; Giardia FBPA inh: -24%

Results for O=C1CCC(=O)N1OCCCOc1ccc2c(c1)CCC2 ?
NS1 function inh: -10%; Shiga inhibitor: 0; LmPK inh: 0%; Cycloheximide cs: 10*; Giardia FBPA inh: -2%

How did CCc1cccc(NC(=S)N2CCC(c3ccccc3)C2)c1 (stereo unspecified) do in these assays?
Shiga inhibitor: 74*; LmPK inh: -3%; Cycloheximide cs: 65*; Giardia FBPA inh: -2%
